# Screening data (PubChem BioAssay)
# KB-V1 MDR tox: KB-V1 MDR subline cytotoxicity | actives 3.4% (n = 400,000) | KB-V1 MDR cells viability, CellTiter-Glo, 72 h | Potency, µM (top dose mostly 46.1 µM), hits mostly cytotoxic; further: potency means the concentration at half of the fitted maximal effect; on the % scale 0 is the no-effect control and ±100 the full control effect; nearly all actives have a fitted effect of over 60% in size
#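 Luminescent ATP read-out (CellTiter-Glo, 10 min) measures survival of drug-selected KB-V1 MDR cells after 72 h, 37 degrees C compound exposure. Medium: phenol-red-free DMEM, 10% FBS. Values from fitted concentration-response curves.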
# ASM inhibitor: inhibitors of human secretory acid sphingomyelinase | Potency, µM (doses to about 57.5 µM), inactives show at the highest dose activity change, negative = inhibition, hits mostly inhibitors | actives 0.006% (n = 340,000) | placental ASM, HMU-PC fluorogenic substrate, 60 min | P17405; further: potency means the concentration at half of the fitted maximal effect
# Target sequence (P17405 47-631 limits assumed): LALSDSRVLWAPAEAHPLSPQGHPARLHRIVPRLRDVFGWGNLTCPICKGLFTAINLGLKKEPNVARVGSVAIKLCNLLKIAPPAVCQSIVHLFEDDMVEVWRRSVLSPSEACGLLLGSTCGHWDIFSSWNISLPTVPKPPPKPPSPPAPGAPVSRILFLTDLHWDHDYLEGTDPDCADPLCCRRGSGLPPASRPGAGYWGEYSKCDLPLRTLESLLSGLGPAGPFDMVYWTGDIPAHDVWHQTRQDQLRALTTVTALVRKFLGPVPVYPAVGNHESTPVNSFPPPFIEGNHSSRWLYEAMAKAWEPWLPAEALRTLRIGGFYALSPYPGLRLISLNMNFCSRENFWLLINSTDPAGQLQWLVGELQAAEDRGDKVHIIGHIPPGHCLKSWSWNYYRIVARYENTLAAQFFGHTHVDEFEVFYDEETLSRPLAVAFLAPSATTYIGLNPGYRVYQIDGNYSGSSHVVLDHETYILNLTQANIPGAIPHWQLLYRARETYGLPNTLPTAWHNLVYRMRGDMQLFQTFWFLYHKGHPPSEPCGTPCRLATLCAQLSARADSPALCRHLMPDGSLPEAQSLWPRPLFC
#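 Fluorescence read-out (Ex 386 nm, Em 447 nm) after stopping the reaction at pH 10. Enzyme: ASM from human placenta; substrate HMU-PC0, 9 uM final; 60 min, 37 °C. Compound preincubation 10 min, ambient temperature.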
# Giardia kill: kills Giardia lamblia | AID 540267 | activity change, % at 7.66 µM, hits read low | Giardia lamblia trophozoite viability | actives 0.15% (n = 340,000); in the data active means activity change below about -80%; inconclusive means between about -30% and that limit;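 further: parasites exposed to compound for two days anaerobically before the ATP read; on the % scale 0 is the no-effect control and ±100 the full control effect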
#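 Viability, read as ATP luminescence: trophozoites at 100 cells/well, compound added, 48 hrs anaerobic at 37 deg C, then 15-30 min room-temperature development before reading.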
# SW480 rerep: induces DNA re-replication in SW480 colon adenocarcinoma cells. actives 1.8% (n = 340,000). Potency, µM (top dose mostly 46.1 µM), inactives show top-dose re-replication activation, most hits filed as activators. SW480 DNA re-replication, Hoechst DNA content imaging, 48 h; further: potency means the concentration at half of the fitted maximal effect; % of control where 0% means no effect; nearly all actives have a fitted effect of over 55% in size
#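 First, 250 cells per well were seeded. Next, compound or vehicle (23 nL) was pinned in, plates sat 48 hr at 37 C. Finally Hoechst was added for 40 min before fluorescence scanning.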
# MCF10A rereplic: inducers of DNA re-replication in MCF 10A breast cells. MCF 10A DNA re-replication, Hoechst nuclear intensity, 48 h. Potency, µM (doses to about 46.1 µM), without a hit: top-dose activity, positive = re-replication, most hits filed as activators. actives 2.9% (n = 350,000). AID 624296; further: potency means the concentration at half of the fitted maximal effect; % of control where 0% means no effect; nearly all actives have a fitted effect of over 50% in size
# KB-3-1 cytotox: kills parental KB-3-1 adenocarcinoma cells; KB-3-1 viability, CellTiter-Glo ATP luminescence, 72 h; Potency, µM (series often up to 46.1 µM), most hits filed as cytotoxic; actives 1.4% (n = 400,000); further: potency means the concentration at half of the fitted maximal effect; on the % scale 0 is the no-effect control and ±100 the full control effect; nearly all actives have a fitted effect of over 60% in size
#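 Cells are dispensed, compounds pinned in, plates held at 37 °C for 72 h, then CellTiter-Glo is added and luminescence read after 10 minutes. Cell line: parental KB-3-1 in phenol-red-free DMEM, 10% FBS.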
# Active calls of the source: *; i = inactive; ? = inconclusive; . = not tested or not shown; [ ] = another dose, or the depositor's remark. Sampled rows, rich in hits. Any-hit rate of the full collection: about 6.9%. Unless noted, the call rests on the fitted dose curve; in most records, active means well fitted curve in the direction sought with a large enough effect; inconclusive means small, poorly fitted or top-dose-only effect, or another doubt; inactive means no such curve, though single readings can be large; an effect the other way counts as inactive or inconclusive.
SMILES,KB-V1 MDR tox,ASM inhibitor,Giardia kill,SW480 rerep,MCF10A rereplic,KB-3-1 cytotox
COc1ccc(CCNC(=O)CCN2C(=O)c3cccc4cccc(c34)C2=O)cc1OC,i,4.3%,-2.1,10.5%,4.2%,i
CCn1c(=O)c2cc(C(=O)N(CCCOC(C)C)Cc3ccco3)sc2c2ccccc21,?,.,.,.,.,i
CCN1CCN(S(=O)(=O)c2ccc(C(C)(C)C)cc2)CC1,i,3.3%,15.8,23.1µM*,?,i
O=c1[nH]c(CSc2nnc(Nc3ccccc3)s2)nc2ccccc12,i,-2.3%,-1.9,16.4µM*,21.5%,i
Cc1onc(-c2ccccc2Cl)c1C(=O)Nc1cccc(-c2cn3cccnc3n2)c1,16.4µM*,323.4%,6.3,20.3%,?,i
COc1ccc(CN(Cc2ccco2)c2cnc(S(C)(=O)=O)nc2C(=O)Nc2ccc(C)c(C)c2)cc1,i,.,.,.,.,i
O=S(=O)(c1ccc(N2CCCC2c2nc3ccccc3s2)nc1)N1CCOCC1 (configuration not stated),8.2µM*,-0.1%,11.0,-1.2%,3.9%,i
COc1ccccc1N1CCN(C(=O)c2sc3ncnc(N4CCN(c5ccccn5)CC4)c3c2C)CC1,23.1µM*,-25.6%,-5.2,5.1%,18.4µM*,?
Cc1c(Cl)cccc1NC(=O)CNc1cccc(S(=O)(=O)N(C)C)c1,16.4µM*,-3.5%,5.7,0.9%,-8.6%,i
O=C(NNC(=O)c1cccnc1SCc1cccc([N+](=O)[O-])c1)c1cccnc1,?,3.3%,15.2,-7.1%,1.2%,i
CCc1ccccc1NC(=O)Nc1cc(C(=O)NCc2ccc(C(C)C)cc2)ccc1N1CCCC1,i,.,.,.,.,i
N#CC1=C(N)Oc2cc3c(cc2C1c1ccc(Cl)cc1)OCO3 (configuration not stated),i,-0.8%,1.8,6.2%,52.7%,i
CCn1c(=O)c2sccc2n2c(CCC(=O)NCc3ccc(Cl)cc3)nnc12,?,.,.,.,.,i
C[N+](C)(CCCCCI)c1ccc(/C=C/c2nc3ccccc3s2)cc1,i,.,.,.,.,?
O=C(/C=C/c1ccco1)N1CCCC(c2ccccc2)C1 (configuration not stated),i,-0.2%,-1.4,?,?,i
CCN(c1ccc(N=Cc2c(O)n(Cc3ccc(OC)cc3)c(=O)c3ccccc23)cc1)C(C)C,i,-6.8%,-9.0,?,7.31µM*,i
CCCCC(=O)Nc1nnc(S(=O)(=O)N(C)Cc2ccc(Cl)cc2)s1,i,.,.,.,.,i
CC1CCN(C(=O)CSc2nc3ccccc3c(=O)n2Cc2ccc3c(c2)OCO3)CC1,4.61µM*,-1.5%,-3.5,19.1%,?,?
CCCn1c(C(O)c2ccc3c(c2)OCO3)nc2ccccc21 (configuration not stated),i,-2.1%,2.7,14.6µM*,?,i
COc1ccc(Cn2c(SCC#N)nc3ccc(N4CCOCC4)cc3c2=O)cc1,i,32.4%,-13.3,1.5%,20.6µM*,i
Cc1cccc(Nc2nc(N)nc(CN3CCN(c4ccccc4F)CC3)n2)c1,2.31µM*,2.7%,43.6,?,?,i
COc1ccc(OCC(=O)Nc2ccc(N3CCN(C(=O)c4ccco4)CC3)cc2)cc1,i,0.6%,-20.9,-1.4%,?,i
CCOc1ccc(NC(=S)N(Cc2ccc(N(C)C)cc2)Cc2ccco2)cc1,14.6µM*,-4.9%,-22.6,10.4%,19.2%,i
CCOC(=O)CNC(=O)CSc1nnc(NC(=O)c2ccc(C)cc2)s1,i,3.2%,-87.1*,0.0%,0.2%,i
Cc1ccc2c(=O)cc(CSc3ncn[nH]3)[nH]c2c1C,i,.,.,.,.,i
COc1ccc(Cl)cc1NC(=O)CN1c2ccccc2CC1C (configuration not stated),14.6µM*,-3.5%,13.8,5.4%,14.4%,?
